Measured values taken from the supplement of paper PMC12669032.

Assays:
Assay in all cases: growth AUC relative to DMSO control (median of replicates) (fraction); higher = more growth (less inhibition), active = hit call of the paper
Details in all cases: 20 µM; 24 h;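 active = AUC reduced over 20% with Padj below 0.05 in at least 2 of 3 replicates; inactive = otherwise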
Akkermansia muciniphila = test system: Akkermansia muciniphila
In short: (§1)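 For each compound at 20 µM (1% DMSO), gut bacterial monocultures seeded at OD600 0.05 grew anaerobically in mGAM at 37 °C in round-bottom 96-well plates. Hourly OD600 readings over 24 h gave growth curves whose minimum OD was set to 0. Area under these curves was normalised to the plate median of solvent-only wells, or to row and column medians on the industrial chemical plate. Values are medians of three biological replicates grown on separate days.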

Bacteroides caccae = test system: Bacteroides caccae
In short: as §1

Bacteroides clarus = test system: Bacteroides clarus
In short: as §1

Bacteroides dorei = test system: Bacteroides dorei
In short: as §1

Bacteroides stercoris = test system: Bacteroides stercoris
In short: as §1

[1] = test system: Bacteroides thetaiotaomicron
In short: as §1

Bacteroides uniformis = test system: Bacteroides uniformis
In short: as §1

[2] = test system: Bifidobacterium longum subsp. longum
In short: as §1

Clostridium difficile = test system: Clostridium difficile
In short: as §1

Collinsella aerofaciens = test system: Collinsella aerofaciens
In short: as §1

Coprococcus comes = test system: Coprococcus comes
In short: as §1

Escherichia coli ED1a = test system: Escherichia coli ED1a
In short: as §1

Escherichia coli IAI1 = test system: Escherichia coli IAI1
In short: as §1

Eubacterium rectale = test system: Eubacterium rectale
In short: as §1

[3] = test system: Fusobacterium nucleatum subsp. animalis
In short: as §1

Lactobacillus gasseri = test system: Lactobacillus gasseri
In short: as §1

Lactobacillus paracasei = test system: Lactobacillus paracasei
In short: as §1

Odoribacter splanchnicus = test system: Odoribacter splanchnicus
In short: as §1

[4] = test system: Parabacteroides distasonis
In short: as §1

Parabacteroides merdae = test system: Parabacteroides merdae
In short: as §1

Measured: growth AUC

C#CCOc1cc(-n2nc(C(C)(C)C)oc2=O)c(Cl)cc1Cl
active: Bacteroides uniformis 0.799 | [4] 0.392
inactive: Akkermansia muciniphila 1.14 | Bacteroides caccae 0.977 | Bacteroides clarus 0.986 | Bacteroides dorei 0.951 | Bacteroides stercoris 0.879 | [1] 0.932 | [2] 1.05 | Clostridium difficile 0.862 | Collinsella aerofaciens 0.917 | Coprococcus comes 0.991 | Escherichia coli ED1a 0.971 | Escherichia coli IAI1 0.996 | Eubacterium rectale 1.09 | [3] 0.926 | Lactobacillus gasseri 0.831 | Lactobacillus paracasei 0.958 | Odoribacter splanchnicus 0.904 | Parabacteroides merdae 0.951

N[C@@H](Cc1cc(I)c(Oc2cc(I)c(O)c(I)c2)c(I)c1)C(=O)O
inactive: Akkermansia muciniphila 1.1 | Bacteroides caccae 0.944 | Bacteroides clarus 0.96 | Bacteroides dorei 1.04 | Bacteroides stercoris 0.838 | [1] 0.908 | Bacteroides uniformis 1.01 | [2] 0.93 | Clostridium difficile 0.945 | Collinsella aerofaciens 0.923 | Coprococcus comes 0.906 | Escherichia coli ED1a 0.959 | Escherichia coli IAI1 0.941 | Eubacterium rectale 1.04 | [3] 0.838 | Lactobacillus gasseri 0.87 | Lactobacillus paracasei 0.886 | Odoribacter splanchnicus 0.957 | [4] 0.921 | Parabacteroides merdae 0.949

CCSc1nc(NC(C)C)nc(NC(C)C)n1
inactive: Akkermansia muciniphila 0.919 | Bacteroides caccae 1.01 | Bacteroides clarus 0.923 | Bacteroides dorei 0.983 | Bacteroides stercoris 0.88 | [1] 0.863 | Bacteroides uniformis 0.948 | [2] 0.984 | Clostridium difficile 1.03 | Collinsella aerofaciens 0.995 | Coprococcus comes 0.984 | Escherichia coli ED1a 1.01 | Escherichia coli IAI1 0.982 | Eubacterium rectale 0.787 | [3] 0.91 | Lactobacillus gasseri 1.03 | Lactobacillus paracasei 0.896 | Odoribacter splanchnicus 0.968 | [4] 1 | Parabacteroides merdae 0.91

CC(C)CCCCCOC(=O)C(C)Oc1ccc(Cl)cc1Cl (stereo not given)
inactive: Akkermansia muciniphila 1.14 | Bacteroides caccae 1 | Bacteroides clarus 1.03 | Bacteroides dorei 0.954 | Bacteroides stercoris 0.966 | [1] 1.04 | Bacteroides uniformis 0.992 | [2] 0.969 | Clostridium difficile 1.06 | Collinsella aerofaciens 1.02 | Coprococcus comes 1.01 | Escherichia coli ED1a 0.979 | Escherichia coli IAI1 1.02 | Eubacterium rectale 1.21 | [3] 1.06 | Lactobacillus gasseri 0.817 | Lactobacillus paracasei 0.962 | Odoribacter splanchnicus 0.814 | [4] 0.925 | Parabacteroides merdae 0.9

CCCN(CCC)C(=O)SCC
inactive: Akkermansia muciniphila 0.884 | Bacteroides caccae 1.02 | Bacteroides clarus 0.97 | Bacteroides dorei 1.01 | Bacteroides stercoris 0.942 | [1] 0.998 | Bacteroides uniformis 0.959 | [2] 0.97 | Clostridium difficile 1.03 | Collinsella aerofaciens 0.992 | Coprococcus comes 0.969 | Escherichia coli ED1a 0.967 | Escherichia coli IAI1 1.01 | Eubacterium rectale 0.944 | [3] 0.893 | Lactobacillus gasseri 1.03 | Lactobacillus paracasei 1.02 | Odoribacter splanchnicus 1 | [4] 1.03 | Parabacteroides merdae 0.984

CCCCOCCOCCOCc1cc2c(cc1CCC)OCO2
inactive: Akkermansia muciniphila 0.968 | Bacteroides caccae 0.968 | Bacteroides clarus 0.983 | Bacteroides dorei 1.01 | Bacteroides stercoris 1.01 | [1] 0.96 | Bacteroides uniformis 0.948 | [2] 1.03 | Clostridium difficile 1.03 | Collinsella aerofaciens 0.98 | Coprococcus comes 1.06 | Escherichia coli ED1a 1.03 | Escherichia coli IAI1 1 | Eubacterium rectale 0.84 | [3] 0.992 | Lactobacillus gasseri 1.03 | Lactobacillus paracasei 1.01 | Odoribacter splanchnicus 1.07 | Parabacteroides merdae 0.924
active: [4] 0.529

COC(=O)CCCOc1ccc(Cl)cc1Cl
inactive: Akkermansia muciniphila 1.01 | Bacteroides caccae 0.964 | Bacteroides clarus 1.02 | Bacteroides dorei 0.922 | Bacteroides stercoris 0.997 | [1] 1.01 | Bacteroides uniformis 0.945 | [2] 1.04 | Clostridium difficile 0.973 | Collinsella aerofaciens 0.987 | Coprococcus comes 0.968 | Escherichia coli ED1a 0.983 | Escherichia coli IAI1 0.958 | Eubacterium rectale 1.1 | [3] 0.966 | Lactobacillus gasseri 0.916 | Lactobacillus paracasei 0.916 | Odoribacter splanchnicus 0.925 | [4] 0.791 | Parabacteroides merdae 0.97

S=C([S-])NCCNC(=S)[S-].S=C([S-])NCCNC(=S)[S-].[Mn+2].[Zn+2]
inactive: Akkermansia muciniphila 0.974 | Bacteroides caccae 1.02 | Bacteroides clarus 1.1 | Bacteroides dorei 1.06 | Bacteroides stercoris 1.06 | [1] 0.975 | Bacteroides uniformis 1.07 | [2] 1.03 | Clostridium difficile 0.994 | Collinsella aerofaciens 1.03 | Coprococcus comes 0.99 | Escherichia coli ED1a 0.996 | Escherichia coli IAI1 1.03 | Eubacterium rectale 1.22 | [3] 1.06 | Lactobacillus gasseri 1.03 | Lactobacillus paracasei 1.08 | Odoribacter splanchnicus 0.967 | [4] 1.01 | Parabacteroides merdae 1.01

CC(=O)Oc1c(Cl)c(Cl)c(Cl)c(Cl)c1Cl
inactive: Akkermansia muciniphila 0.861 | [2] 0.942 | Collinsella aerofaciens 0.937 | Coprococcus comes 0.953 | Escherichia coli ED1a 0.936 | Escherichia coli IAI1 0.808 | Eubacterium rectale 0.942 | [3] 0.782 | Lactobacillus gasseri 0.871 | Lactobacillus paracasei 1.05
active: Bacteroides caccae 0.559 | Bacteroides clarus 0.585 | Bacteroides dorei 0.66 | Bacteroides stercoris 0.448 | [1] 0.565 | Bacteroides uniformis 0.52 | Clostridium difficile 0.784 | Odoribacter splanchnicus 0.548 | [4] 0.542 | Parabacteroides merdae 0.558

CCOC(=O)CSc1nc(C(C)(C)C)nn1C(=O)N(C)C
inactive: Akkermansia muciniphila 1.03 | Bacteroides caccae 0.951 | Bacteroides clarus 0.96 | Bacteroides dorei 0.94 | Bacteroides stercoris 0.815 | [1] 0.978 | Bacteroides uniformis 0.989 | [2] 0.96 | Clostridium difficile 1.01 | Collinsella aerofaciens 0.931 | Coprococcus comes 0.985 | Escherichia coli ED1a 0.961 | Escherichia coli IAI1 0.947 | Eubacterium rectale 1.05 | [3] 0.918 | Lactobacillus gasseri 0.91 | Lactobacillus paracasei 0.956 | Odoribacter splanchnicus 0.948 | [4] 0.896 | Parabacteroides merdae 0.947

CCCCCCCCCCCC[N+](C)(C)Cc1ccc(CC)cc1.[Cl-]
inactive: Akkermansia muciniphila 0.765 | Bacteroides dorei 0.92 | Clostridium difficile 0.73 | Escherichia coli ED1a 0.981 | Escherichia coli IAI1 0.945 | Eubacterium rectale 0.863 | [3] 0.902 | Lactobacillus paracasei 0.708 | Odoribacter splanchnicus 0.973
active: Bacteroides caccae 0.0238 | Bacteroides clarus 0.234 | Bacteroides stercoris 0.00577 | [1] 0.00582 | Bacteroides uniformis 0.0211 | [2] 0.665 | Collinsella aerofaciens 0.502 | Coprococcus comes 0.374 | Lactobacillus gasseri 0.651 | [4] 0.671 | Parabacteroides merdae 0.708

N#Cc1c(N)nc(NC2CC2)nc1N
inactive: Akkermansia muciniphila 0.971 | Bacteroides caccae 1.03 | Bacteroides clarus 0.972 | Bacteroides dorei 1.02 | Bacteroides stercoris 0.984 | [1] 1.01 | Bacteroides uniformis 0.987 | [2] 0.899 | Clostridium difficile 1.06 | Collinsella aerofaciens 1.05 | Coprococcus comes 1.01 | Escherichia coli ED1a 0.991 | Escherichia coli IAI1 0.992 | Eubacterium rectale 0.935 | [3] 0.994 | Lactobacillus gasseri 0.939 | Lactobacillus paracasei 0.972 | Odoribacter splanchnicus 1.01 | [4] 1.02 | Parabacteroides merdae 1

COc1ccccc1C(=O)NS(=O)(=O)c1ccc(C(=O)NC2CC2)cc1
inactive: Akkermansia muciniphila 0.895 | Bacteroides caccae 1.01 | Bacteroides clarus 0.994 | Bacteroides dorei 1 | Bacteroides stercoris 1.03 | [1] 0.954 | Bacteroides uniformis 0.999 | [2] 0.954 | Clostridium difficile 0.985 | Collinsella aerofaciens 1.02 | Coprococcus comes 0.995 | Escherichia coli ED1a 1.03 | Escherichia coli IAI1 1.02 | Eubacterium rectale 0.97 | [3] 1.01 | Lactobacillus gasseri 1.21 | Lactobacillus paracasei 1 | Odoribacter splanchnicus 0.989 | [4] 1.03 | Parabacteroides merdae 1.01

S=C([S-])NCCNC(=S)[S-].[Zn+2]
inactive: Akkermansia muciniphila 1.16 | Bacteroides caccae 1.05 | Bacteroides clarus 0.989 | Bacteroides dorei 0.999 | Bacteroides stercoris 0.983 | [1] 0.978 | Bacteroides uniformis 1.03 | [2] 0.995 | Clostridium difficile 0.972 | Collinsella aerofaciens 0.992 | Coprococcus comes 0.994 | Escherichia coli ED1a 0.998 | Escherichia coli IAI1 0.992 | Eubacterium rectale 1.1 | [3] 0.978 | Lactobacillus gasseri 0.966 | Lactobacillus paracasei 1.01 | Odoribacter splanchnicus 0.999 | [4] 1.01 | Parabacteroides merdae 0.974

CN(C)C(N)=O
inactive: Akkermansia muciniphila 1.05 | Bacteroides caccae 0.949 | Bacteroides clarus 0.998 | Bacteroides dorei 0.982 | Bacteroides stercoris 1.05 | [1] 0.99 | Bacteroides uniformis 0.971 | [2] 0.973 | Clostridium difficile 1.03 | Collinsella aerofaciens 0.977 | Coprococcus comes 0.993 | Escherichia coli ED1a 1.01 | Escherichia coli IAI1 0.953 | Eubacterium rectale 0.967 | [3] 1.01 | Lactobacillus gasseri 0.983 | Lactobacillus paracasei 1.03 | Odoribacter splanchnicus 1.03 | [4] 0.968 | Parabacteroides merdae 1.01

Cc1cccc(C)c1N(CC(=O)O)C(=O)CS(=O)(=O)[O-].[Na+]
inactive: Akkermansia muciniphila 0.891 | Bacteroides caccae 1.01 | Bacteroides clarus 0.939 | Bacteroides dorei 0.998 | Bacteroides stercoris 0.888 | [1] 1.01 | Bacteroides uniformis 1 | [2] 0.938 | Clostridium difficile 1.05 | Collinsella aerofaciens 0.973 | Coprococcus comes 0.996 | Escherichia coli ED1a 0.973 | Escherichia coli IAI1 0.946 | Eubacterium rectale 0.847 | [3] 0.941 | Lactobacillus gasseri 0.987 | Lactobacillus paracasei 0.928 | Odoribacter splanchnicus 1.01 | [4] 0.965 | Parabacteroides merdae 0.997
